Reference: the supplement of paper PMC10849652
About 8,800 targets were measured; listed, in parts, are those with a hit and a random draw of the rest. About 0.5% of all pairs of compound and target were hits.

Tests used:
Assay in all cases: log2 fold change, soluble protein after heating vs DMSO (PISA); higher = thermal stabilisation; K562 lysate, 10 uM; active = over 0.2 and 3.5 SD of the protein, either way, in both replicates (recomputed)
[1] = compound: C#Cc1cccc(Nc2ncnc3cc(OCCOC)c(OCCOC)cc23)c1 [erlotinib]
In short: (§1)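 K562 pellets were dounce-homogenised in PBS pH 7.4 containing 1 mM MgCl2, and the crude extract, at 1 mg/mL protein, was exposed to 10 μM compound for 30 min. Aliquots were heated for 3 min across 48°C-58°C, pooled, brought to 0.5% NP-40 at 4°C and spun at 21,000xg for 90 min, with the supernatant taken as soluble protein. TMTpro 16plex LC-MS/MS with equalised channel sums quantified that protein. Values are log-two fold changes in thermal stability relative to solvent controls, taken from duplicates.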

[2] = compound: C/C(=N\NC(=O)C1=CC(=CC=C1)S(=O)(=O)N2CCOCC2)/C3=C(C=CC(=C3)Cl)O
In short: as §1

[3] = compound: C1=CC(=CC=C1C2=NC3=C(N2)C=C(C=C3)C(=O)N)OC4=CC=C(C=C4)Cl
In short: as §1

[4] = compound: C1=CC2=C(C=CC(=C2)/C=C\3/C(=O)NC(=NCC4=CC=CS4)S3)N=C1
In short: as §1

[5] = compound: C1=CC2=NC=CN=C2C=C1/C=C/3\C(=O)NC(=O)S3
In short: as §1

[6] = compound: C1=CC=C(C=C1)C2=NC(=C(N2)C3=CC=NC=C3)C4=CC(=C(C=C4)Cl)O
In short: as §1

[7] = compound: C1=CC=C2C(=C1)C3=NNC4=CC=CC(=C43)C2=O
In short: as §1

[8] = compound: C1CCN(C1)C(=O)NC2=CC=CC(=C2)NC3=NC=C(C(=N3)NCCC4=CN=CN4)Br
In short: as §1

[9] = compound: C1CN(CCC1(CC2=CC=C(C=C2)Cl)N)C3=NC=NC4=C3C=CN4
In short: as §1

[10] = compound: C1COCCN1CCN2C3=CC=CC=C3N=C2NC(=O)C4=CC(=CC=C4)[N+](=O)[O-] [IRAK-1-4 Inhibitor I]
In short: as §1

[11] = compound: C=CC(=O)N1CCC[C@@H](n2nc(-c3ccc(Oc4ccccc4)cc3)c3c(N)ncnc32)C1 [ibrutinib]
In short: as §1

[12] = compound: CC(=O)c1cnc2ccc(-c3cc(Cl)c(O)c(Cl)c3)nc2c1N[C@H]1CC[C@H](CN(C)C)CC1
In short: as §1

[13] = compound: CC(C)(C)Cn1c(N)nc2ccc(-c3[nH]c(C(C)(C)C)nc3-c3ccc(F)cc3)nc21 [ralimetinib]
In short: as §1

[14] = compound: CC(C)(O)CC(=O)NCCn1ccc2ncnc(Nc3ccc(Oc4cccc(C(F)(F)F)c4)c(Cl)c3)c21
In short: as §1

[15] = compound: CC(C)C1=C2N=C(C=C(N2N=C1)NCC3=CC=CC=C3)NCCCCCCN
In short: as §1

[16] = compound: CC1=C(C(CC(=O)N1)C2=CC=C(C=C2)C(F)(F)F)C(=O)NC3=C(C=C4C(=C3)C=NN4)F
In short: as §1

[17] = compound: CC1=C(C2=C(C=C1)C(=O)C3=CC=CC=C3N2CCCN)C
In short: as §1

[18] = compound: CC1=C(C=C(C=C1)NC(=O)C2=CC(=CC=C2)C(C)(C)C#N)NC3=CC4=C(C=C3)N=CN(C4=O)C
In short: as §1

[19] = compound: CC1=C(C=C(C=C1)NC(=O)C2=CC(=CC=C2)N(C)C)NC(=O)C3=CC=C(C=C3)O
In short: as §1

[20] = compound: CC1=CC=C(C=C1)SC2=C3C=C(SC3=CN=C2)C(=O)N
In short: as §1

Measured: log2 fold change

EXOC1 (UniProt Q9NV70)
UniProt Q9NV70, sequence (Q9NV70 whole entry, looked up): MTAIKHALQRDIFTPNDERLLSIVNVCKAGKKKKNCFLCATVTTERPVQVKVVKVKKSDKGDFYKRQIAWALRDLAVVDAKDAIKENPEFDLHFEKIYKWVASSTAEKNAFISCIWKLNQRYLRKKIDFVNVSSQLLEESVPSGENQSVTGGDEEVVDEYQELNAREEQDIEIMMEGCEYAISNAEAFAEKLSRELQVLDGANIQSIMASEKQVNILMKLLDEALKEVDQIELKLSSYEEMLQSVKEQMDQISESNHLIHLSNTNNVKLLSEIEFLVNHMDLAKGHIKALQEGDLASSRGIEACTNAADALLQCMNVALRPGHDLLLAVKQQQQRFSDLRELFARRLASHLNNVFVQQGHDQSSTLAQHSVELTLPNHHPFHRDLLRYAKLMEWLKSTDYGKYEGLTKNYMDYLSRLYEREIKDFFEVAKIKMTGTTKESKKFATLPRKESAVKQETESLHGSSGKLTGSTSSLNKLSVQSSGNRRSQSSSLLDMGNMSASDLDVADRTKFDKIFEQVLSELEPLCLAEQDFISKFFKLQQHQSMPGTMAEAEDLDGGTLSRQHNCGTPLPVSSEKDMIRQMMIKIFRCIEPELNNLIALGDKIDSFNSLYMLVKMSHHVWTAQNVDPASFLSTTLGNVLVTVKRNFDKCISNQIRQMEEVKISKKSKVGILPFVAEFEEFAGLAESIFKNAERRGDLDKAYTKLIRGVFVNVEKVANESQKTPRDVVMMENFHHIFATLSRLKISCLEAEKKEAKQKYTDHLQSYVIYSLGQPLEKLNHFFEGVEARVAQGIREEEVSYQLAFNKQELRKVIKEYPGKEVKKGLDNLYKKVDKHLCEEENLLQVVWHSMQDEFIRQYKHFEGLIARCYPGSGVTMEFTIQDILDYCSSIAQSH
inactive: [1] 0.05 | [2] -0.005 | [3] -0.047 | [4] -0.009 | [5] 0.074 | [6] -0.035 | [7] -0.043 | [8] 0.014 | [9] -0.016 | [10] -0.011 | [11] -0.043 | [12] 0.012 | [13] 0.04 | [14] -0.004 | [15] -0.023 | [16] -0.022 | [17] 0.016 | [18] -0.026 | [19] 0.032 | [20] -0.011

EIF1 (UniProt P41567)
UniProt P41567, sequence (P41567 whole entry, looked up): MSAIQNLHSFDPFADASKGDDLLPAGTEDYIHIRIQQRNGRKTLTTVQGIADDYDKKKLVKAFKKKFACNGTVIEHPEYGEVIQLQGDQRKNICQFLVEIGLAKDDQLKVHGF
inactive: [1] -0.006 | [2] -0.022 | [3] 0.063 | [4] -0.031 | [5] -0.004 | [6] 0.044 | [7] 0.011 | [8] -0.027 | [9] -0.023 | [10] 0.02 | [11] 0.026 | [12] 0.015 | [13] -0.016 | [14] 0.011 | [15] 0 | [16] -0.114 | [17] 0.059 | [18] 0.045 | [19] -0.043 | [20] -0.037

FAM98A (UniProt Q8NCA5)
inactive: [1] -0.004 | [2] -0.026 | [3] 0.028 | [4] -0.048 | [5] -0.02 | [6] 0.01 | [7] 0.014 | [8] -0.05 | [9] -0.017 | [10] -0.04 | [11] -0.033 | [12] -0.019 | [13] 0.046 | [14] 0.008 | [15] 0.014 | [16] 0.04 | [17] -0.045 | [18] 0.008 | [19] 0.035 | [20] 0.029

FMNL1 isoform 3 (UniProt O95466)
inactive: [1] -0.045 | [2] 0.045 | [3] -0.006 | [4] -0.102 | [5] -0.062 | [6] -0.004 | [7] 0.018 | [8] -0.006 | [9] 0.019 | [10] -0.009 | [11] 0.043 | [12] -0.002 | [13] 0.038 | [14] -0.02 | [15] 0.023 | [16] 0.099 | [17] 0.03 | [18] 0.073 | [19] 0.015 | [20] 0.001

DYNC1I2 isoform 5 (UniProt Q13409)
inactive: [1] -0.005 | [2] 0.001 | [3] -0.001 | [4] 0.009 | [5] 0 | [6] 0.009 | [7] 0.019 | [8] -0.007 | [9] 0.016 | [10] 0.018 | [11] 0.022 | [12] -0.021 | [13] 0 | [14] -0.014 | [15] 0.004 | [16] 0.012 | [17] -0.007 | [18] -0.012 | [19] 0.008 | [20] -0.003

FIBP (UniProt O43427)
inactive: [1] -0.071 | [2] -0.027 | [3] 0.022 | [4] 0.067 | [5] 0.018 | [6] 0.041 | [7] 0.079 | [8] -0.064 | [9] 0.029 | [10] 0.006 | [11] 0.015 | [12] 0.02 | [13] 0.032 | [14] -0.026 | [15] 0.028 | [16] 0.057 | [17] 0.036 | [18] 0.01 | [19] 0.024 | [20] 0.011

FADS3 (UniProt Q9Y5Q0)
inactive: [1] 0.075 | [2] -0.355 | [3] -0.052 | [4] 0.118 | [5] 0.016 | [6] -0.072 | [7] -0.124 | [8] 0.109 | [9] -0.291 | [10] -0.097 | [11] 0.11 | [12] -0.02 | [13] -0.123 | [14] 0.075 | [15] -0.051 | [16] 0.074 | [17] -0.49 | [18] 0.015 | [19] 0.017 | [20] -0.017

FANCD2 isoform 1 (UniProt Q9BXW9)
UniProt Q9BXW9, sequence (Q9BXW9 whole entry, looked up): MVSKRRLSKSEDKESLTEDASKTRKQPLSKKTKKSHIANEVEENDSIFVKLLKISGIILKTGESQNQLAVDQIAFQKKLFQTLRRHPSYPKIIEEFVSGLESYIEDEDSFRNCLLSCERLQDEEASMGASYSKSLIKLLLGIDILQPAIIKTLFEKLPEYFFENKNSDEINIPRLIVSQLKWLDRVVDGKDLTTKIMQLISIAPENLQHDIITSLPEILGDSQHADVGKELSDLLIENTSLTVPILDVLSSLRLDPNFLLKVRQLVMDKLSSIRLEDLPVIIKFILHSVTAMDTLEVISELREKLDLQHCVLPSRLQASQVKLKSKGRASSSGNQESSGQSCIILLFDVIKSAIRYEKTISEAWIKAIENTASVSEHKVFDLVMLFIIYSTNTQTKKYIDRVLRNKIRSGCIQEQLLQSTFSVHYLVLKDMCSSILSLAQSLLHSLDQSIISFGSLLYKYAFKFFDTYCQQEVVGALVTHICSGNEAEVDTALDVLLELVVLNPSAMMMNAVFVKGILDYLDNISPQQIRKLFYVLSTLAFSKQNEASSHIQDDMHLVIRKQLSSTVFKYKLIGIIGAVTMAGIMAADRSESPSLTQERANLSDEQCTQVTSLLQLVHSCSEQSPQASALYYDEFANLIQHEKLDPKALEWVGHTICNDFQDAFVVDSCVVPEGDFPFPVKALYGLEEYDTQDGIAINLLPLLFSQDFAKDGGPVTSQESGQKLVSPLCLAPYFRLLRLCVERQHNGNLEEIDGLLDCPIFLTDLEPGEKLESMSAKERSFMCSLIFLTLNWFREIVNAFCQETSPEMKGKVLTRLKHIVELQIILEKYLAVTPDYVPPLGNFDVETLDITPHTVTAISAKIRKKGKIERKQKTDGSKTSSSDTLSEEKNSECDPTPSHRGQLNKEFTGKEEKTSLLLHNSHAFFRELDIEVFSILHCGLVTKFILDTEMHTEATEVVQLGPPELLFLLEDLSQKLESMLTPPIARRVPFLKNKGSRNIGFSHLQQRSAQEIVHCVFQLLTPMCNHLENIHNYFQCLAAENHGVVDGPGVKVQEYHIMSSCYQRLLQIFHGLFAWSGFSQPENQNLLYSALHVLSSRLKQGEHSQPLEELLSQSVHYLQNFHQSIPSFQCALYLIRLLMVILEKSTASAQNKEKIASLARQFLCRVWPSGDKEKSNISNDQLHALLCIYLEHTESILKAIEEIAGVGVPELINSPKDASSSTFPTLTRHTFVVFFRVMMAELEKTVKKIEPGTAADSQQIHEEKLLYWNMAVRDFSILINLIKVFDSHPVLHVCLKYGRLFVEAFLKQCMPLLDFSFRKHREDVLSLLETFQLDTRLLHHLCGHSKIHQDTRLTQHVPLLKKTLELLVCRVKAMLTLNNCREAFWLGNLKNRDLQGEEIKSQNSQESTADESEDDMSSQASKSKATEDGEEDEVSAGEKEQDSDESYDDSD
inactive: [1] 0.059 | [2] 0.002 | [3] 0.019 | [4] -0.049 | [5] 0.01 | [6] 0.006 | [7] -0.092 | [8] -0.062 | [9] 0.095 | [10] 0.036 | [11] 0.01 | [12] -0.009 | [13] 0 | [14] -0.066 | [15] 0.048 | [16] -0.02 | [17] -0.068 | [18] 0.071 | [19] 0.011 | [20] -0.008

EDARADD (UniProt Q8WWZ3)
inactive: [1] 0.013 | [2] -0.022 | [3] 0.045 | [4] 0.019 | [5] -0.027 | [6] 0.049 | [7] -0.03 | [8] -0.035 | [9] -0.064 | [10] 0.031 | [11] 0.22 | [12] -0.019 | [13] -0.003 | [14] -0.071 | [15] -0.008 | [16] -0.007 | [17] 0.062 | [18] 0.041 | [19] 0.017 | [20] -0.035

FCHO1 (UniProt O14526)
inactive: [1] 0.062 | [2] 0.034 | [3] 0.045 | [4] -0.055 | [5] 0.024 | [6] 0.065 | [7] -0.064 | [8] -0.044 | [9] -0.022 | [10] -0.021 | [11] -0.053 | [12] 0.022 | [13] 0.018 | [14] 0.014 | [15] 0.013 | [16] 0.031 | [17] 0.018 | [18] 0.002 | [19] 0.004 | [20] 0.041

GEMIN5 (UniProt Q8TEQ6)
UniProt Q8TEQ6, sequence (Q8TEQ6 whole entry, looked up): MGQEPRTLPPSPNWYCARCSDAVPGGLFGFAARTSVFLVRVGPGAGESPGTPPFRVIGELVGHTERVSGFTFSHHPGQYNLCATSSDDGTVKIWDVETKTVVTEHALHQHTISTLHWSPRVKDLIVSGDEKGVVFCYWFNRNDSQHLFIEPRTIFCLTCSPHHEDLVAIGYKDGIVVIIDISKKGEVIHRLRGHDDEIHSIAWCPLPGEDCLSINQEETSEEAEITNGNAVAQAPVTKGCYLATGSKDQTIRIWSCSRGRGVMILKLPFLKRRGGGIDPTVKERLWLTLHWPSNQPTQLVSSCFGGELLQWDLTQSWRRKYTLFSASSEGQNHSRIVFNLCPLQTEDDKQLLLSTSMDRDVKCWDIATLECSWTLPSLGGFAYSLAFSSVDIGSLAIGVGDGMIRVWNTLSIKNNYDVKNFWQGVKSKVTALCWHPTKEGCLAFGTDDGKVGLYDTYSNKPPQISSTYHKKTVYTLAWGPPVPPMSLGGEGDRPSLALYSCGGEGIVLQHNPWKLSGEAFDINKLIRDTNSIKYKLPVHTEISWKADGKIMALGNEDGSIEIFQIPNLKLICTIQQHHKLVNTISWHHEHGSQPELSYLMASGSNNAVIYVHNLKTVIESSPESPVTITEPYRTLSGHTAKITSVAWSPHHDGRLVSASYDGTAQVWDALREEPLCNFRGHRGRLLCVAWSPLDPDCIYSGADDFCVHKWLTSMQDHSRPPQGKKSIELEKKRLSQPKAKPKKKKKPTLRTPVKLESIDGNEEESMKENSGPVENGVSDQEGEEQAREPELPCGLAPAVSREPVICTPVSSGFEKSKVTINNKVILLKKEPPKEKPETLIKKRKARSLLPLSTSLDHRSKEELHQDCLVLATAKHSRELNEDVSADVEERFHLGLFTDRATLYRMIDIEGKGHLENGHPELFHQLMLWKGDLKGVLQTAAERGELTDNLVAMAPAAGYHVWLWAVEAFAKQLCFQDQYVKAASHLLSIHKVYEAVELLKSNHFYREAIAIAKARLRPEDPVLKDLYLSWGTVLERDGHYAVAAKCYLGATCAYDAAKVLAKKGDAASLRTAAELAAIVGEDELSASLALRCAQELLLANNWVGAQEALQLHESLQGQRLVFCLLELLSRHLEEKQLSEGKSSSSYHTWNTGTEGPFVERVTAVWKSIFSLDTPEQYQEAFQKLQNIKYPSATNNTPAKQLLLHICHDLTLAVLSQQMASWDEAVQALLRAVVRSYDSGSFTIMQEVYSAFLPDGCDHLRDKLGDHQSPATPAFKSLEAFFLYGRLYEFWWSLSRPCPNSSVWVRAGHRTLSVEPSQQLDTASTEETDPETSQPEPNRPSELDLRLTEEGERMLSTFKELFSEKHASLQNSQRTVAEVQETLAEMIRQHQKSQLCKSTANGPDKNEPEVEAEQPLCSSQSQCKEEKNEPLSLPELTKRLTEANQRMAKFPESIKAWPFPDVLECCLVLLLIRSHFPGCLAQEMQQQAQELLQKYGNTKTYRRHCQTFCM
inactive: [1] -0.001 | [2] 0.004 | [3] -0.012 | [4] 0.015 | [5] 0.032 | [6] -0.006 | [7] -0.034 | [8] 0 | [9] -0.006 | [10] -0.025 | [11] 0.012 | [12] -0.01 | [13] 0.03 | [14] -0.001 | [15] 0.016 | [16] -0.02 | [17] -0.026 | [18] 0.005 | [19] 0.014 | [20] 0.007

EIF2D (UniProt P41214)
UniProt P41214, sequence (P41214 whole entry, looked up): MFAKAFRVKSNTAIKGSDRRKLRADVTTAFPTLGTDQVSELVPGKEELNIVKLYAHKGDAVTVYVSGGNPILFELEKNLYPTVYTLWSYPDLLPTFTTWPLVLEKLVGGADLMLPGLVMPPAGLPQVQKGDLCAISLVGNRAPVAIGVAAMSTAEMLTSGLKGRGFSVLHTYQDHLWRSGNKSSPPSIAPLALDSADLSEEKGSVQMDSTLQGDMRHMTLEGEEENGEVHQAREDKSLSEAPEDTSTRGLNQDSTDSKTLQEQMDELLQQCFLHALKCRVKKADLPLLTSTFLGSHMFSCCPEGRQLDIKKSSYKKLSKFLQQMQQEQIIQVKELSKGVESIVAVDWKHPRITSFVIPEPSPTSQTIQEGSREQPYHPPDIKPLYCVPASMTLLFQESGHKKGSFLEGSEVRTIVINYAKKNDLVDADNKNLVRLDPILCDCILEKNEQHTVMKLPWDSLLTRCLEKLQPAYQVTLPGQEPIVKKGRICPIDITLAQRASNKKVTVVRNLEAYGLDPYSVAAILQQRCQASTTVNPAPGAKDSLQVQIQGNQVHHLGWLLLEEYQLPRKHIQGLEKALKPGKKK
inactive: [1] 0.048 | [2] 0.019 | [3] -0.017 | [4] 0.054 | [5] 0.001 | [6] 0.008 | [7] -0.016 | [8] 0.025 | [9] 0.021 | [10] -0.023 | [11] 0.011 | [12] -0.017 | [13] 0.018 | [14] 0.026 | [15] 0.03 | [16] -0.005 | [17] -0.03 | [18] -0.004 | [19] 0.016 | [20] 0.01

FASTKD2 (UniProt Q9NYY8)
inactive: [1] 0.028 | [2] 0.041 | [3] -0.005 | [4] 0.03 | [5] 0.019 | [6] -0.007 | [7] -0.018 | [8] 0.013 | [9] 0.002 | [10] 0.016 | [11] -0.008 | [12] -0.006 | [13] -0.004 | [14] -0.039 | [15] -0.013 | [16] 0.003 | [17] -0.007 | [18] 0.034 | [19] -0.001 | [20] 0.024

EDC3 (UniProt Q96F86)
UniProt Q96F86, sequence (Q96F86 whole entry, looked up): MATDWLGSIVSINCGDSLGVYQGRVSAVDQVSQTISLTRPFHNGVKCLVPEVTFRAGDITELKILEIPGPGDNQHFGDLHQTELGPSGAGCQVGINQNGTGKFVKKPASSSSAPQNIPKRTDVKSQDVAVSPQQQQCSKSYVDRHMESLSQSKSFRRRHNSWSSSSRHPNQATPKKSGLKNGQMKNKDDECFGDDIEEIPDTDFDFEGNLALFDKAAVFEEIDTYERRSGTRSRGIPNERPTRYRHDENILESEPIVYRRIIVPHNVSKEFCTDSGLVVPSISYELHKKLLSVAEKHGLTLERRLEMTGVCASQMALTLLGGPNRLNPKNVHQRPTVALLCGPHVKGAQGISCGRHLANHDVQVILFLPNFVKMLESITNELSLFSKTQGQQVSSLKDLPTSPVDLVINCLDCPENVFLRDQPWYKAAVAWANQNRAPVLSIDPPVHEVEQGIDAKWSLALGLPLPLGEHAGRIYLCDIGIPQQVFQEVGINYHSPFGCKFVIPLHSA
inactive: [1] -0.008 | [2] -0.01 | [3] -0.023 | [4] -0.02 | [5] -0.031 | [6] 0.035 | [7] -0.011 | [8] -0.027 | [9] -0.013 | [10] 0 | [11] 0.038 | [12] 0.016 | [13] 0.004 | [14] 0.001 | [15] 0.046 | [16] 0.039 | [17] -0.014 | [18] 0.009 | [19] 0.019 | [20] -0.023

DUS2 (UniProt Q9NX74)
inactive: [1] 0.006 | [2] 0.007 | [3] 0.017 | [4] 0.057 | [5] 0.027 | [6] 0.021 | [7] 0.033 | [8] -0.016 | [9] 0.05 | [10] -0.004 | [11] 0.071 | [12] -0.036 | [13] 0.026 | [14] 0.097 | [15] -0.003 | [16] -0.056 | [17] -0.029 | [18] -0.004 | [19] 0.091 | [20] 0.01

GCLM (UniProt P48507)
inactive: [1] -0.012 | [2] 0.021 | [3] 0.006 | [4] 0.007 | [5] 0.023 | [6] -0.001 | [7] -0.034 | [8] 0.014 | [9] 0.039 | [10] 0.016 | [11] 0.006 | [12] -0.009 | [13] 0.01 | [14] -0.047 | [15] -0.028 | [16] 0.006 | [17] -0.007 | [18] 0.024 | [19] -0.026 | [20] -0.006
